Experimental data published in PubChem BioAssay AID1159580 (chemical genetic matrix, 2015).
About 2,000 (36%) of roughly 5,500 compounds were called active. Not shown: some 18% with an inconclusive outcome. Rule as the data show it: active = normalized growth mostly below about 0.91 (no sharp cut-off); inconclusive = no clear call, values can overlap the other calls; inactive = mostly above about 0.92. The list shows a part of the results.

Experiment: chemical genetic growth profiling, strain panel (AID 1159580);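 also: tested at 20 µM; growth read once vehicle control cultures reached saturation at 30 °C; 1 = growth at the plate median or of vehicle wells; lower values mean less growth of the strain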
Settings: growth OD

Measured: normalized growth

C[C@]12CCC(=O)C=C1CCC1C2CC[C@@]2(C)C1CC[C@@H]2O (some centres not stated)
inactive: S. cerevisiae deletion strains, locus YJR075W, strain HOC1, hits give low values 0.996 | S. cerevisiae deletion strains, locus YKL009W, strain mrt4, hits give low values 0.957 | S. cerevisiae deletion strains, locus YKL068W, hits give low values 1.03 | S. cerevisiae deletion strains, locus YKL085W, strain MDH1 (second series), hits give low values 1.01 | S. cerevisiae deletion strains, locus YKL085W, strain MDH1, hits give low values 1.01 | S. cerevisiae deletion strains, locus YKL160W, strain elf1, hits give low values 0.994 | S. cerevisiae deletion strains, locus YKL190W, strain CNB1, hits give low values 1.03 | S. cerevisiae deletion strains, locus YKR001C, strain vps1, hits give low values 1.03 | S. cerevisiae deletion strains, locus YKR026C, strain gcn3, hits give low values 1 | S. cerevisiae deletion strains, locus YKR091W, strain srl3, hits give low values 0.991 | S. cerevisiae deletion strains, locus YLL001W, strain dnm1, hits give low values 1 | S. cerevisiae deletion strains, locus YLL026W, hits give low values 0.992 | S. cerevisiae deletion strains, locus YLL041C, strain sdh2, hits give low values 0.99 | S. cerevisiae deletion strains, locus YLR027C, strain aat2, hits give low values 1 | S. cerevisiae deletion strains, locus YLR039C, strain RIC1, hits give low values 1.17 | S. cerevisiae deletion strains, locus YLR058C, strain SHM2, hits give low values 1.02 | S. cerevisiae deletion strains, locus YLR102C, strain apc9, hits give low values 1.03 | S. cerevisiae deletion strains, locus YLR113W, strain HOG1, hits give low values 0.99 | S. cerevisiae deletion strains, locus YLR221C, strain rsa3, hits give low values 0.988 | S. cerevisiae deletion strains, locus YLR258W, strain gsy2, hits give low values 0.993 | S. cerevisiae deletion strains, locus YLR262C, strain YPT6 (second series), hits give low values 0.98 | S. cerevisiae deletion strains, locus YLR262C, strain YPT6, hits give low values 1.18 | S. cerevisiae deletion strains, locus YLR268W, strain sec22, hits give low values 1.01 | S. cerevisiae deletion strains, locus YLR320W, strain mms22, hits give low values 0.946 | S. cerevisiae deletion strains, locus YLR330W, strain CHS5, hits give low values 1.02 | S. cerevisiae deletion strains, locus YLR342W, strain FKS1 (second series), hits give low values 0.983 | S. cerevisiae deletion strains, locus YLR342W, strain FKS1, hits give low values 0.985 | S. cerevisiae deletion strains, locus YLR357W, strain rsc2, hits give low values 1.02 | S. cerevisiae deletion strains, locus YLR370C, strain arc18, hits give low values 0.988 | S. cerevisiae deletion strains, locus YLR371W, strain rom2, hits give low values 1.02 | S. cerevisiae deletion strains, locus YLR384C, strain iki3, hits give low values 1 | S. cerevisiae deletion strains, locus YLR418C, strain cdc73, hits give low values 1.02 | S. cerevisiae deletion strains, locus YML016C, strain PPZ1, hits give low values 1.02 | S. cerevisiae deletion strains, locus YML032C, strain rad52, hits give low values 1.02 | S. cerevisiae deletion strains, locus YML120C, strain ndi1, hits give low values 0.981 | S. cerevisiae deletion strains, locus YML124C, strain tub3, hits give low values 1.03 | S. cerevisiae deletion strains, locus YMR058W, strain fet3, hits give low values 0.993 | S. cerevisiae deletion strains, locus YMR078C, strain ctf18, hits give low values 1.03 | S. cerevisiae deletion strains, locus YMR125W, strain sto1, hits give low values 0.99 | S. cerevisiae deletion strains, locus YMR129W, hits give low values 0.993 | S. cerevisiae deletion strains, locus YMR205C, strain PFK2, hits give low values 0.936 | S. cerevisiae deletion strains, locus YMR223W, strain ubp8, hits give low values 1.01 | S. cerevisiae deletion strains, locus YMR231W, strain pep5, hits give low values 0.999 | S. cerevisiae deletion strains, locus YMR263W, strain SAP30, hits give low values 1.04 | S. cerevisiae deletion strains, locus YMR307W, strain GAS1, hits give low values 1.23 | S. cerevisiae deletion strains, locus YNL067W, strain RPL9B, hits give low values 0.993 | S. cerevisiae deletion strains, locus YNL071W, strain lat1, hits give low values 0.976 | S. cerevisiae deletion strains, locus YNL128W, strain TEP1, hits give low values 1.02 | S. cerevisiae deletion strains, locus YNL153C, strain GIM3, hits give low values 1.02 | S. cerevisiae deletion strains, locus YNL183C, strain NPR1, hits give low values 0.988 | S. cerevisiae deletion strains, locus YNL209W, strain ssb2, hits give low values 1.01 | S. cerevisiae deletion strains, locus YNL233W, strain BNI4, hits give low values 1.04 | S. cerevisiae deletion strains, locus YNL248C, strain rpa49, hits give low values 1 | S. cerevisiae deletion strains, locus YNL250W, strain rad50, hits give low values 1.05 | S. cerevisiae deletion strains, locus YNL271C, strain bni1, hits give low values 1.02 | S. cerevisiae deletion strains, locus YNL298W, strain CLA4, hits give low values 1 | S. cerevisiae deletion strains, locus YNL307C, strain MCK1, hits give low values 0.989 | S. cerevisiae deletion strains, locus YNL322C, strain KRE1 (second series), hits give low values 0.993 | S. cerevisiae deletion strains, locus YNL322C, strain KRE1, hits give low values 1.02 | S. cerevisiae deletion strains, locus YNR049C, strain mso1, hits give low values 0.982 | S. cerevisiae deletion strains, locus YNR052C, strain pop2, hits give low values 0.989 | S. cerevisiae deletion strains, locus YOL006C, strain TOP1, hits give low values 0.971 | S. cerevisiae deletion strains, locus YOL012C, strain htz1 1.89 | S. cerevisiae deletion strains, locus YOL147C, strain pex11, hits give low values 1.03 | S. cerevisiae deletion strains, locus YOR001W, strain rrp6, hits give low values 0.995 | S. cerevisiae deletion strains, locus YOR061W, strain CKA2, hits give low values 1.02 | S. cerevisiae deletion strains, locus YOR069W, strain VPS5, hits give low values 1.01 | S. cerevisiae deletion strains, locus YOR070C, strain gyp1, hits give low values 0.988 | S. cerevisiae deletion strains, locus YOR080W, strain dia2, hits give low values 0.983 | S. cerevisiae deletion strains, locus YOR083W, strain WHI5, hits give low values 0.983 | S. cerevisiae deletion strains, locus YOR106W, strain vam3, hits give low values 0.96 | S. cerevisiae deletion strains, locus YOR136W, strain idh2, hits give low values 1.04 | S. cerevisiae deletion strains, locus YOR144C, strain elg1, hits give low values 1.03 | S. cerevisiae deletion strains, locus YOR184W, strain ser1, hits give low values 0.98 | S. cerevisiae deletion strains, locus YOR231W, strain MKK1, hits give low values 0.99 | S. cerevisiae deletion strains, locus YOR265W, strain rbl2, hits give low values 0.989 | S. cerevisiae deletion strains, locus YOR270C, strain vph1, hits give low values 0.936 | S. cerevisiae deletion strains, locus YOR290C, strain snf2, hits give low values 0.967 | S. cerevisiae deletion strains, locus YOR316C, strain cot1, hits give low values 1.03 | S. cerevisiae deletion strains, locus YPL051W, strain arl3, hits give low values 1 | S. cerevisiae deletion strains, locus YPL055C, strain LGE1, hits give low values 1.07 | S. cerevisiae deletion strains, locus YPL078C, strain atp4, hits give low values 0.997 | S. cerevisiae deletion strains, locus YPL106C, strain sse1, hits give low values 1.05 | S. cerevisiae deletion strains, locus YPL240C, strain hsp82, hits give low values 0.978 | S. cerevisiae deletion strains, locus YPL241C, strain CIN2, hits give low values 1.03 | S. cerevisiae deletion strains, locus YPL256C, strain CLN2, hits give low values 1.06 | S. cerevisiae deletion strains, locus YPR119W, strain clb2, hits give low values 1.02 | S. cerevisiae deletion strains, locus YPR141C, strain kar3, hits give low values 1.04 | S. cerevisiae deletion strains, locus YPR163C, strain tif3, hits give low values 1.04 | S. cerevisiae deletion strains, locus YPR167C, strain met16, hits give low values 1.03 | S. cerevisiae deletion strains, strain wtn01, hits give low values 0.989 | S. cerevisiae strains, strain wild type, hits give low values 1.01
